From PubChem
TLR4 MyD88 comp = inhibitors of human TLR4-MyD88 binding; hit rate 0.18% among 200,000; AID 861; O00206+Q99836; HeLa CL3-4 TLR4/MyD88 BLA complementation, FRET ratio; inhibition, % at 8.4 µM; in the data active = inhibition above about 25%;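 also: 0% = vehicle and 100% = reference inhibitor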
NOD2 RIPK2 PPI = inhibitors of human NOD2-RIPK2 interaction; O43353; CHO BLA complementation NOD2-RIPK2, CCF4 ratio; inhibition, % at 4.98 µM; hit rate 0.38% among 360,000; in the data active = inhibition above about 21%;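 also: 0% = vehicle only and 100% = reference blocker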
HTR2A ag = activates the mouse 5-HT2A serotonin receptor; P35363; CHO-K1 mHTR2A beta-arrestin complementation, luminescence; percent of 30 µM serotonin response; activation, % at 7.6 µM; hit rate 0.66% among 360,000;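 active = activation above a run cutoff, the mean activation of all tested compounds plus 3 SD, cut at about 14% in these data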;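 also: 0% = plate median of compound wells and 100% = 30 µM serotonin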
Target sequence (P35363 whole entry, looked up): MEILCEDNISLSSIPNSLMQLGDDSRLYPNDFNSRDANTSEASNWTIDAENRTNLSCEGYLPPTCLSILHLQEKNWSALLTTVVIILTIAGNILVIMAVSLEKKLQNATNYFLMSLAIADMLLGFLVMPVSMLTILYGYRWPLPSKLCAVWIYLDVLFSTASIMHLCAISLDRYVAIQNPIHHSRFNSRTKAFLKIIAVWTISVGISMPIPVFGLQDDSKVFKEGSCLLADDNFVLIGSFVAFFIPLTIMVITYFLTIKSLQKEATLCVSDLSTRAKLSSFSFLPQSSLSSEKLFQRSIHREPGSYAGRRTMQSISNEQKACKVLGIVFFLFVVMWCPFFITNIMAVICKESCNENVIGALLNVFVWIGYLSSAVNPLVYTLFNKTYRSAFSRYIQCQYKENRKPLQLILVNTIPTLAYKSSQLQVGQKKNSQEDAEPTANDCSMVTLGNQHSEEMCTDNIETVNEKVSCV
CRFR2-BP antag = antagonists of CRF-binding protein/CRF-R2 receptor complex; AID 588475; hit rate 0.59% among 350,000; HEK293 CRF-R2/CRF-BP, CRF-induced calcium fluorescence; inhibition, % at 11.8 µM;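 active = inhibition of the ligand-induced calcium signal above about 50% at the single tested concentration, limit read from the data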
ABHD5 PLIN5 PPI = ABHD5-PLIN5 protein interaction inhibition; Q00G26+Q8WTS1; Split G. princeps luciferase complementation, luminescence, 4 h; inhibition, % at 4 µM; hit rate 0.78% among 360,000;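 active = inhibition above the mean inhibition across every tested compound plus 3 SD, cut at about 22% in these data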;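 also: 0% = DMSO only wells and the 100% control is not disclosed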
TLR9-MyD88 block = blocks human TLR9 binding to MyD88 | AID 504734 | hit rate 0.21% among 340,000 | Q9NR96+Q99836 | inhibition, % at 4.98 µM | CHO BLA complementation TLR9-MyD88, CCF4 FRET ratio;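 active = inhibition above the mean over all tested compounds plus 3 SD, cut at about 21% in these data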;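 also: 0% = DMSO only wells and 100% = clavulanate BLA inhibitor control wells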
* marks the source's active call; other numbers are inactive results; · = not tested or not shown. Most compounds without a hit are left out; they make up all but 2.4% or so of the library.

SMILES	TLR4 MyD88 comp	NOD2 RIPK2 PPI	HTR2A ag	CRFR2-BP antag	ABHD5 PLIN5 PPI	TLR9-MyD88 block
Cn1ccnc1SCc1cn2ccccc2n1	-3.9	-2.2	-2.3	71.7*	-8.6	-5.8
CC1(C(=O)NS(=O)(=O)c2ccc3c(c2)CCO3)CCN1C(=O)Cc1ccc(-c2ccccc2)cc1 (stereo not drawn)	·	0.9	4.6	·	-2.6	·
Cc1nnsc1-c1onc(C)c1C(=O)O/N=C/c1ccc(Cl)cc1	·	-4.6	6.7	124.7*	4.5	-0.3
CNc1cncc(-c2cccc(C(=O)NCCN(C)C)c2)n1	·	-11.5	-1.6	·	-0.1	·
CCCCNC(=O)c1nc(C2CCN(S(=O)(=O)c3cccc(C(F)(F)F)c3)CC2)oc1-c1ccccc1	·	-4.3	5.1	·	9.1	·
N#Cc1cn(Cc2cccc(Cl)c2)c2ccccc12	7.6	2.4	-1.3	-36.9	-0.8	-6.9
COCC(C)NC(=O)CCS(=O)(=O)c1nc(-c2ccc(OC)cc2)cc(C(F)(F)F)n1 (stereo not drawn)	-4.6	-10.1	5.5	5.8	13.5	-8.7
COc1ccc(CNC(=O)COC(=O)Cc2ccc(Br)cc2)cc1	·	8.1	2.0	0.9	11.3	0.9
CCCC(=O)N1CCC1(C)C(=O)Nc1cccc(OC(C)C)c1 (stereo not drawn)	·	-11.7	13.4	·	5.4	·
O=C(CNC(=O)C1CCCCC1)Nc1ccc(F)c(Cl)c1	-3.5	5.0	-2.2	65.0*	-1.5	3.8
Cc1nc2ccc(C(=O)Nc3ccc4c(c3)OCC(=O)N4)cn2c1N(C)C(=O)CCc1ccccc1	·	-0.8	-0.8	·	6.6	·
CS(=O)(=O)Oc1ccc(Br)c2cccnc12	·	1.3	0.0	62.3*	-4.5	5.5
Cc1ccc(-n2[nH]c(C)c(/C=N/Nc3ccc([N+](=O)[O-])cc3[N+](=O)[O-])c2=O)cc1	13.9	1.6	-1.4	112.4*	-0.6	2.8
COc1ccc(C(=O)/C(C#N)=N/Nc2ccccc2[N+](=O)[O-])cc1	16.0	-3.7	1.4	60.8*	1.0	-8.5
CC(=O)Nc1cc(-c2ccccc2)cn2c(-c3cccc(C(C)=O)c3)cnc12	·	-3.2	1.3	·	9.2	·
COc1ccc(-c2csc(NC(=O)c3ccccc3NS(=O)(=O)c3ccc(C)cc3)n2)cc1	0.7	0.0	14.3	57.5*	0.5	-1.1
C=CCn1c(C)c(C(C)=O)cc(NC(=O)c2ccccc2)c1=O	-2.7	-7.2	-1.1	1.6	-0.6	-7.8
O=C1CCC(c2ccccc2)c2ccccc21 (stereo not drawn)	·	5.8	5.9	12.7	-1.4	·
COCCNC(=O)C1(C)Cc2c(-c3cccc(C(F)(F)F)c3)ccnc2O1 (stereo not drawn)	·	-14.8	-0.6	·	0.6	·
CC(=O)N1N=C(C)CC1c1ccc(OCc2ccccc2)cc1 (stereo not drawn)	-8.3	-8.7	-3.8	52.3*	6.7	-6.9
CCCCC(=O)N(C)c1c(CC)nc2c(OCC(=O)c3ccc(Cl)cc3Cl)cccn12	·	5.6	-1.2	·	1.3	·
N=c1c(C(=O)NCc2ccco2)cc2c(=O)n3ccccc3nc2n1C1CCCC1	·	-0.4	4.4	6.7	22.7*	2.2
CC(=O)c1sc(NC(=O)CCS(=O)(=O)c2ccc(Cl)cc2)nc1C	·	-5.4	5.8	61.8*	0.5	-9.3
Nc1[nH]c(C(=O)c2ccccc2)c(-c2ccc(Cl)cc2Cl)c1C(=O)NCCc1c[nH]c2ccccc12	·	3.8	4.1	·	-2.4	·
COC(=O)/C(=C/c1cccnc1)NC(=O)c1ccccc1	2.0	-15.2	5.3	3.8	2.9	-3.6
CCN(c1ccccc1)S(=O)(=O)c1ccc(C(=O)N(CCCN(C)C)c2nc3cc4c(cc3s2)OCO4)cc1	·	4.4	-11.0	-20.0	14.7	3.8
COc1cc(C(=O)C(=O)N2CCN(c3ccccc3)CC2)cc2ccccc12	·	-2.1	1.5	·	-9.1	·
CCC[C@@H](CN1CCC[C@H]1CN1C(N)=NC[C@@H]1Cc1ccccc1)N1C[C@@H]([C@H](C)CC)N(CCCC2CCCC2)C1=N	·	-1.4	-17.2	41.2	31.9*	-2.8
CC1=CN2CC(O)CN=C2C=C1 (stereo not drawn)	-13.2	0.7	3.3	-23.3	4.4	6.4
Cc1nc2cc(NCc3nc4ccccc4n3Cc3ccccc3)ccc2n1C	3.8	2.4	7.4	-11.0	22.3*	4.9
